40 compounds from PubChem BioAssay (Tox21) can be followed below.

Values without a mark were called inactive. Entries that show only a call come without a potency. Calls of active or inactive are those of the source. Calls come from the whole dose curve; as a rule, active = well fitted curve in the direction sought with a large enough effect in the repeat runs; inconclusive = weak or mixed curves; inactive = flat fitted curve, though single readings scatter.
Potency is the fitted concentration of half-maximal effect; tags give direction and shape of the fitted curve or compound fluorescence and quenching.

The assay is described as follows: qHTS assay to test for compound auto fluorescence at 460 nm (blue) in HEK293 cells (AID 720678). To be noted: blue autofluorescence 405/460 nm; series mostly up to 91.3 µM; fluorescence, % of triamterene: at the top concentration. From the text:
National Center for Advancing Translational Sciences [NCATS]
NIH Chemical Genomics Center [NCGC]
U.S. Environmental Protection Agency [EPA]
National Institutes of Environmental Health Sciences [NIEHS]
National Toxicology Program [NTP]
U.S. Food and Drug Administration [FDA]
Compound auto fluorescence often interferes with screening of the compound library against various biological targets and signaling pathways. Some of these compounds may have fluorophoric properties. Such properties may interfere with the assay outputs resulting in false positives and/or negatives. To decrease such complications and ensure the compound activities are relevant in terms of biological response, the Tox21 10K compound library was screened for auto fluorescence.
From the fluorophores used as reporter signals in our screening assays, the auto fluorescence equivalencies of compounds against three fluorophores have been evaluated: Triamterene, Fluorescein and Rose Bengal sodium for blue, green and red fluorescence, respectively. The fluorescence intensities were measured using Excitation/Emission wavelengths at 405/460nm, 485/535nm and 540/590nm for blue, green and red labels, respectively. This assay includes the blue fluorescence data.
Tox21 Assay Protocol Summary:
2,000 HEK293 cells in 5 uL of culture medium containing 10% dialyzed FBS per well were dispensed into black wall/clear bottom 1536-well plates using a Multidrop Combi Dispenser (Thermo Scientific). The assay plates were incubated for 4-5 hr at 37C to allow cell attachment to the well bottom, followed by the transfer of 23 nL compound or DMSO vehicle by a pintool work station (Kalypsys, San Diego, CA). After the assay plates were incubated overnight at 37C and 5% CO2, fluorescence intensities in the assay plates were measured by an Envision (PerkinElmer, Shelton, CT) plate reader using three labels for measuring blue, green and red fluorescence at […] 460, 535 and 590nm respectively.
Turning to `CC1(C)O[C@@H]2C[C@H]3[C@@H]4C[C@H](F)C5=CC(=O)CC[C@]5(C)[C@H]4[C@@H](O)C[C@]3(C)[C@]2(C(=O)CO)O1`, the Potency result is “inactive”. Regarding `CCCCOCCO`, the Potency entry was “inactive”. On to `Nc1nc2ncc(CNc3ccc(C(=O)N[C@@H](CCC(=O)O)C(=O)O)cc3)nc2c(=O)[nH]1`, for which the Potency was 44.7 µM [fluorescent] (active). Consider `Clc1ccc(Cl)c(Cl)c1Cl`, for which the Potency result is “inactive”. `NCCNCCNCCNCCN`: the Potency result is “inactive”. Regarding `COC(=O)Nc1nc2ccc(Sc3ccccc3)cc2[nH]1`, the Potency entry was “inactive”. Regarding `OC[C@@H](O)[C@H](O)[C@H](O)[C@@H](O)CO`, the Potency entry was “inactive”. Turning to `CCOC(=O)C1OC1c1ccccc1` (stereo not given), the Potency result was “inactive”.

Consider `CCCCC(CC)C(=O)OCCOCCOCCOC(=O)C(CC)CCCC` (stereo not given), for which the Potency result is “inactive”.

With `CC(C)n1c(/C=C/[C@@H](O)C[C@@H](O)CC(=O)O)c(-c2ccc(F)cc2)c2ccccc21`, the Potency entry was “inactive”. On the same count and under the same terms, to `CC(C)(C)C1CCC(O)CC1` (stereo not given) belongs “inactive”.

For `CN(CCOc1ccc(CC2SC(=O)NC2=O)cc1)c1ccccn1` (stereo not given), the Potency entry is “inactive”. As for `CCc1ccc(O)cc1`, the Potency result was “inactive”. For the compound `C=C1C2CCC(C2)C1(C)C` (stereo not given), the Potency result was “inactive”. Consider `C=C(C)C(=O)OCC(CC)(COC(=O)C(=C)C)COC(=O)C(=C)C`, for which the Potency result is “inactive”. On to `S=c1nc[nH]c2nc[nH]c12`, for which the Potency result was “inactive”. Regarding `O=c1c(-c2ccc(O)cc2)coc2cc(O)ccc12`, the “fluorescence, % of triamterene” value is 0.64%. Turning to `CC(=O)CCc1ccccc1`, the Potency result was “inactive”. For the compound `COC(=O)c1ccccc1O`, the Potency entry was “inactive”.

On to `CCCCC/C=C\C/C=C\CCCCCCCC(=O)OC`, for which the Potency result was “inactive”. For the compound `C=C(C)C(=O)OCCCCCC`, the Potency entry is “inactive”. Consider `O=[N+]([O-])C(CO)(CO)CO`, for which the Potency result is “inactive”. Regarding `CCOC(=O)[C@H](CCc1ccccc1)N[C@@H](C)C(=O)N1Cc2ccccc2C[C@H]1C(=O)O`, the Potency result was “inactive”. Take `CCCCCCC(C)(C)S`: the Potency entry is “inactive”. For the compound `O=C(O)c1cc(-c2ccccc2)nc2ccccc12`, the Potency result is “inactive”. Regarding `COCC(=O)O`, the Potency result was “inactive”.

As to `CNC[C@H](O)[C@@H](O)[C@H](O)[C@H](O)CO`, the Potency entry is “inactive”. On to `Cc1ccc(N)c(S(=O)(=O)O)c1`, for which the Potency result was “inactive”.

Turning to `CCCCC(CC)COC(=O)CCCCCCCC(=O)OCC(CC)CCCC` (stereo not given), the Potency entry is “inactive”. As for `CCCCCCCCCCCCOCC1CO1` (stereo not given), the Potency result was “inactive”. Same read-out and setting: the value for `CCOC(=O)/C=C\C(=O)OCC` was “inactive”. As for `Cc1cc(NS(=O)(=O)c2ccc(N)cc2)no1`, the Potency entry was “inactive”. With `Cc1cc(O)cc(C)c1Cl`, the Potency entry was “inactive”. Consider `CC#C[C@]1(O)CC[C@H]2[C@@H]3CCC4=CC(=O)CCC4=C3[C@@H](c3ccc(N(C)C)cc3)C[C@@]21C`, for which the Potency result was “inactive”. As to `Oc1c(Cl)cc(Cl)c(Cl)c1Cl`, the Potency entry is “inactive”.

As for `CCCCCC/C=C/CCCCCCCC(=O)O`, the Potency result was “inactive”.

As to `CCC(C)C=O` (stereo not given), the Potency result was “inactive”. As to `OC1CCCC1`, the Potency result is “inactive”. In the case of `O=C1CCCCC1`, the Potency entry is “inactive”. Regarding `C=C(C)C(=O)OCCCCCCCCCCCC`, the Potency entry was “inactive”.
